6 molecules from PubChem BioAssay (EPA / NIEHS) can be followed below.

The nature of experiment [1]: ATG_NFI_CIS: Attagene CIS-FACTORIAL HepG2 Assay for human Nuclear Factor I (NFI) (AID 2282989). The conditions noted are these: HepG2 cis-regulatory reporter, NFI response element transcription; actives raise or lower the signal. A digest of the protocol: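 Multiplexed cis-reporter system in human HepG2 cells reports native TF activity as reporter mRNA induction 24 h post-dose. Fragments labelled with 6-FAM, HpaI-digested and resolved by capillary electrophoresis; activity fitted both directions versus DMSO.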

The target in experiment [2] is Myc proto-oncogene protein (Homo sapiens) (UniProt P01106). Kind of experiment: ATG_Myc_CIS: Attagene CIS-FACTORIAL HepG2 Assay for human Myelocytomatosis (Myc) Proto-Oncogene Transcription Factor (AID 2282990). The conditions noted are these: HepG2, Attagene cis-reporter transcription factor activity; actives raise or lower the signal. A digest of the protocol:
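After 24 h chemical treatment of HepG2 cells carrying multiplexed cis-regulated reporter constructs, reporter transcripts quantified by RT-PCR and capillary electrophoresis of fluorescent fragments. Gain or loss fitted against DMSO baseline.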

Experiment [3] is described as follows: ATG_NF_kB_CIS: Attagene CIS-FACTORIAL HepG2 Assay for human Nuclear Factor Kappa B (NF-kB) (AID 2282991). The conditions noted are these: HepG2 Attagene cis-factorial NF-kB reporter mRNA; actives raise or lower the signal. In short, it runs like this: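 HepG2 cells transfected with cis-promoter-driven reporter units, so endogenous transcription factor activity is measured. Reporter mRNA quantified 24 h after dosing by RT-PCR and capillary electrophoresis, with bidirectional fitting against DMSO.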

Experiment [4] can be described thus: ATG_NRF2_ARE_CIS: Attagene CIS-FACTORIAL HepG2 Assay for human Nuclear Factor Erythroid 2 Related Factor 2 (NFR2) response to Antioxidant Response Elements (ARE) (AID 2282992).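 On AC50: reporter mRNA level measured by RT-PCR and capillary electrophoresis fluorescence.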 The conditions noted are these: HepG2 Attagene ARE/NRF2 reporter, transcription factor activity; actives raise or lower the signal. A digest of the protocol: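 Cis-factorial assay: transfected HepG2 reporter library, 24 h dosing, mRNA readout via RT-PCR/CE; DMSO-referenced bidirectional analysis.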

Experiment [5] can be described thus: ATG_Oct_MLP_CIS: Attagene CIS-FACTORIAL HepG2 Assay for human Octamer-Binding Transcription Factor (Oct) (AID 2282993). The settings on record: HepG2 Attagene cis-factorial Oct reporter, mRNA; actives raise or lower the signal. A digest of the protocol:
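After 24 h compound exposure, transfected HepG2 cells were lysed for total RNA; reporter-specific cDNA was PCR-amplified, fluorescently labelled and sized by capillary electrophoresis. Bidirectional curve fitting used DMSO as baseline.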

Experiment [6] deals with Cellular tumor antigen p53 (Homo sapiens) (UniProt P04637). The experiment in a line: ATG_p53_CIS: Attagene CIS-FACTORIAL HepG2 Assay for human p53 Transcription Factor (AID 2282994). The conditions noted are these: HepG2 p53 cis-element reporter, Attagene mRNA; actives raise or lower the signal. A digest of the protocol:
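Using HepG2 hepatoma cells carrying cis-acting multiplexed reporters, mRNA induction is detected after a 24 h exposure. Gain- and loss-of-signal responses are fitted relative to DMSO-treated cells.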

Experiment [7] in a line: BSK_3C_TissueFactor: BioMAP Diversity Plus: 3C Assay for Tissue Factor Biomarker Activity (AID 2282997). The settings on record: BioMAP 3C HUVEC, tissue factor biomarker readout; actives raise or lower the signal. In short, it runs like this:
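Primary human umbilical vein endothelial cells in the 3C system were exposed to test chemical for 24 h, then Tissue Factor measured by ELISA. Activity was fitted bidirectionally against DMSO as negative control and baseline.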

Experiment [8] can be described thus: BSK_3C_uPAR: BioMAP Diversity Plus: 3C Assay for Urokinase-type plasminogen activator receptor (uPAR) Biomarker Activity (AID 2282998). The settings on record: BioMAP 3C HUVEC, uPAR biomarker ELISA; actives raise or lower the signal. In short, it runs like this: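 Values derive from bidirectional curve fitting relative to DMSO, which served as baseline of activity. uPAR was measured by ELISA in human umbilical vein endothelial primary cultures 24 h after compound addition.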

The nature of experiment [9]: BSK_3C_VCAM1: BioMAP Diversity Plus: 3C Assay for Vascular cell adhesion molecule 1 (VCAM1) Biomarker Activity (AID 2282999). The conditions noted are these: BioMAP 3C HUVEC, VCAM1 ELISA, cytokine-stimulated; actives raise or lower the signal. A digest of the protocol:
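Endothelial cells from human umbilical vein are treated with test chemical. At 24 h, VCAM-1 is measured by ELISA, and responses in either direction are fitted relative to DMSO.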

Experiment [10] is described as follows: BSK_4H_Eotaxin3: BioMAP Diversity Plus: 4H Assay for Eotaxin 3 Biomarker Activity (AID 2283000).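 On outcome: CCL26 protein level quantified by ELISA in parallel with SRB cytotoxicity check.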 The settings on record: primary human endothelial cells (HUVEC); actives raise or lower the signal. A digest of the protocol:
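HUVEC, 24 h post-dose, ELISA for Eotaxin-3/CCL26. Gain or loss of signal fitted bidirectionally vs DMSO baseline.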

For experiment [11], the target named is human Peroxisome Proliferator-activated Receptor delta (PPARd), PPARD (gene 5467) (UniProt Q03181). Kind of experiment: ATG_PPARd_TRANS: Attagene TRANS-FACTORIAL HepG2 Assay for human Peroxisome Proliferator-activated Receptor delta (PPARd) (AID 2283002; active means hit-call score of the fitted dose curve at least 0.9, where 1 is the maximum). A digest of the protocol:
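Read-out is induced reporter mRNA, quantified by RT-PCR with fluorescent labelling and capillary electrophoresis after 24 h dosing. Cells are HepG2 transiently carrying multiple GAL4-UAS reporter units driven by exogenous NR-GAL4 chimeras; DMSO serves as baseline.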

Read-out in experiment [12]: Intercellular Adhesion Molecule 1 (ICAM1), ICAM1 (gene 3383)
The experiment in a line: BSK_3C_ICAM1: BioMAP Diversity Plus: 3C Assay for Intercellular Adhesion Molecule 1 (ICAM1) Biomarker Activity (AID 2283003). The conditions noted are these: primary human endothelial cells (HUVEC); actives raise or lower the signal. In short, it runs like this: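 Human vascular endothelial primary cells, 3C conditions, 24 h treatment. ICAM-1 by ELISA.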

Experiment [13] concerns the target Retinoic acid receptor alpha (Homo sapiens) (UniProt P10276). The experiment in a line: ATG_RARa_TRANS: Attagene TRANS-FACTORIAL HepG2 Assay for human Retinoic Acid Receptor alpha (RARa) (AID 2283005; active means hit-call score of the fitted dose curve at least 0.9, where 1 is the maximum). In short, it runs like this:
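Reporter transcripts, measured by RT-PCR with fluorescent labeling and capillary electrophoresis after 24 h dosing, reflect activity of an exogenous human RARa–GAL4 fusion in transiently transfected HepG2. Fitted for increase relative to DMSO.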

A short description of experiment [14]: BSK_3C_Proliferation: Cell Proliferation Assessment in the BioMAP Diversity Plus: 3C Assay (AID 2283006).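 On AC50: potency may reflect either rise or fall in cell number versus DMSO.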 The settings on record: primary human endothelial cells (HUVEC). A digest of the protocol: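 Proliferation of human vascular endothelial primary cells after 48 h dosing, quantified as SRB-stained protein at 560 nm relative to DMSO.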
Experiment [15] has as its target Nuclear receptor subfamily 1 group I member 2 (Homo sapiens) (UniProt O75469). The experiment in a line: ATG_PXR_TRANS: Attagene TRANS-FACTORIAL HepG2 Assay for human Pregnane X Receptor (PXR) (AID 2283008; active means hit-call score of the fitted dose curve at least 0.9, where 1 is the maximum). In short, it runs like this: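 Fluorescence intensity of FAM-labelled, HpaI-digested reporter amplicons, separated by capillary electrophoresis, quantifies induction. HepG2 cells with PXR-Gal4 trans-reporter system were exposed 24 h; DMSO defines baseline.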

Experiment [16] has as its target human Retinoic Acid Receptor gamma (RARg), RARG (gene 5916) (UniProt P13631). The experiment in a line: ATG_RARg_TRANS: Attagene TRANS-FACTORIAL HepG2 Assay for human Retinoic Acid Receptor gamma (RARg) (AID 2283009; active means hit-call score of the fitted dose curve at least 0.9, where 1 is the maximum). A digest of the protocol: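 HepG2, RARg-GAL4 TRANS system, 24 h exposure; reporter mRNA by RT-PCR + CE fluorescence; increase over DMSO.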
Experiment [17] has as its target human Retinoic Acid Receptor beta (RARb), RARB (gene 5915) (UniProt P10826). Kind of experiment: ATG_RARb_TRANS: Attagene TRANS-FACTORIAL HepG2 Assay for human Retinoic Acid Receptor beta (AID 2283004; active means hit-call score of the fitted dose curve at least 0.9, where 1 is the maximum). In short, it runs like this:
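HepG2 cells transiently transfected with multiplexed GAL4-UAS reporter units expressing chimeric NR–Gal4 fusions; 24 h compound exposure. Reporter mRNA quantified by RT-PCR, 6-FAM labelling, HpaI digestion and capillary electrophoresis; gain-of-signal fitted against DMSO baseline.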

The target of experiment [18] is Peroxisome proliferator-activated receptor gamma (Homo sapiens) (UniProt P37231). Kind of experiment: ATG_PPARg_TRANS: Attagene TRANS-FACTORIAL HepG2 Assay for human Peroxisome Proliferator-activated Receptor-gamma (PPARg) (AID 2283007; active means hit-call score of the fitted dose curve at least 0.9, where 1 is the maximum). In short, it runs like this: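 HepG2 cells are transiently transfected with GAL4-UAS reporter units driven by chimeric NR-Gal4 fusions and dosed for 24 h. Reporter mRNA is quantified by RT-PCR, 6-FAM labelling, HpaI digestion and capillary electrophoresis. Induction is scored against DMSO.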
Chain of Peroxisome proliferator-activated receptor gamma (Homo sapiens) (P37231 whole entry, looked up, the tested form may be a part): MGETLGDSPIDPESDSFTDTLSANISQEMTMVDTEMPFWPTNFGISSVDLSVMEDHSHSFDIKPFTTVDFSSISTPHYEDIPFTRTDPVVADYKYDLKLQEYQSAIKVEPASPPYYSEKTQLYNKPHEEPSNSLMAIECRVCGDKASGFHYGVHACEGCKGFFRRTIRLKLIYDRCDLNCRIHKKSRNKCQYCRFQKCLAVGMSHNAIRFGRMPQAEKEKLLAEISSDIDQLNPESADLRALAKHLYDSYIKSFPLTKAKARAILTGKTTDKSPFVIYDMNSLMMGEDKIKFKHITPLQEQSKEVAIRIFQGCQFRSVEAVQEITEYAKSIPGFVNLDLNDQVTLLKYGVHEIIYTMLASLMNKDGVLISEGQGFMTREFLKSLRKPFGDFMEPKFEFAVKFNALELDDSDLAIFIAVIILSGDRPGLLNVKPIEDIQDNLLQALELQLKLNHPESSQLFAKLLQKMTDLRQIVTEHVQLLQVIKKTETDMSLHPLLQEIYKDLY

The target of experiment [19] is human RAR-related Orphan Receptor beta (RORb), RORB (gene 6096) (UniProt Q92753). Kind of experiment: ATG_RORb_TRANS: Attagene TRANS-FACTORIAL HepG2 Assay for human RAR-related Orphan Receptor beta (RORb) (AID 2283010; active means hit-call score of the fitted dose curve at least 0.9, where 1 is the maximum). A digest of the protocol: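 In this TRANS-format test, human HepG2 cells express chimeric NR-Gal4 fusion proteins driving GAL4-UAS reporters. After 24 h dosing, reporter transcripts are measured by fluorescent RT-PCR/capillary electrophoresis, with DMSO as negative control.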
Chain of human RAR-related Orphan Receptor beta (RORb), RORB (gene 6096) (Q92753 whole entry, looked up, the tested form may be a part): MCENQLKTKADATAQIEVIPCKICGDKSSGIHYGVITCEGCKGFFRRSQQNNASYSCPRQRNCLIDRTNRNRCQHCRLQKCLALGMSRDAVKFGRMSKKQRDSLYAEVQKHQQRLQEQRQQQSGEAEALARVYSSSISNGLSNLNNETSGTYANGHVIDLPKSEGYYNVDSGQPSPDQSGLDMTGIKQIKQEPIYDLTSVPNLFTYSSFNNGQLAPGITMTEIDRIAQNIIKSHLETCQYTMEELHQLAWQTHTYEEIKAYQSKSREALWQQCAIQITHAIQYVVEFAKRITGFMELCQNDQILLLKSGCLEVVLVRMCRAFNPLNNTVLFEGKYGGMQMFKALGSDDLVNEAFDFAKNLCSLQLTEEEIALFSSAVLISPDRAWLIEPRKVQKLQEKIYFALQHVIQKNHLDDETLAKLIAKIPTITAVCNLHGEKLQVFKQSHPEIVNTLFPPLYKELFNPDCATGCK

“And” between values parts separate entries of the source, which are not always exact repeats. Equal values may be shown once. Records with an inconclusive call do not appear. Some compounds were tested as several samples or in several runs, with calls that do not always agree. The source made the active and inactive calls. How the source made its calls, unless noted: active means hit-call score of the fitted dose curve at least 0.9, where 1 is the maximum; inactive means score below 0.9.

Chain of Cellular tumor antigen p53 (Homo sapiens) (P04637 whole entry, looked up): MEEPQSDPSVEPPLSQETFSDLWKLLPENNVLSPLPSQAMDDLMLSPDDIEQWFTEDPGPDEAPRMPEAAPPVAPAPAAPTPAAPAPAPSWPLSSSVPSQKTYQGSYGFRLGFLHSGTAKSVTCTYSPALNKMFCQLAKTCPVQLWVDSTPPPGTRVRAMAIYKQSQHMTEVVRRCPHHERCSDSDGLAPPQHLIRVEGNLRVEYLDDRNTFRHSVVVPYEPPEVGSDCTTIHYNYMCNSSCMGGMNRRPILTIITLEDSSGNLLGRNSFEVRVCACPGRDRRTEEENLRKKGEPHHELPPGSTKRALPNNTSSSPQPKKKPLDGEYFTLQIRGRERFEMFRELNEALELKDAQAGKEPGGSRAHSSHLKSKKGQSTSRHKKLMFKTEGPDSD
Chain of human Retinoic Acid Receptor beta (RARb), RARB (gene 5915) (P10826 whole entry, looked up, the tested form may be a part): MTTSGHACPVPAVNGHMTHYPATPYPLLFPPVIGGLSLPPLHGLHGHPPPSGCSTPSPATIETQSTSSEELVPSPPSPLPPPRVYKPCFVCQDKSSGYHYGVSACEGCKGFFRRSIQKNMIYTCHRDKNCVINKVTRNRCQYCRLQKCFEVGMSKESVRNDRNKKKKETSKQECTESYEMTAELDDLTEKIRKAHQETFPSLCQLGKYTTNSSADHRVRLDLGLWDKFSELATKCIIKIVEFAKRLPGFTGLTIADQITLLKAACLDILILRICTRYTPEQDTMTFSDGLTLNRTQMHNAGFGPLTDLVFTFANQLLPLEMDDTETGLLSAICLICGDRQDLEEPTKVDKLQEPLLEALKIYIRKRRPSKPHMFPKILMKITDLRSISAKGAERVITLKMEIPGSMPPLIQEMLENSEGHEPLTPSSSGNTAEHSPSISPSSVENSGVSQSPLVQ
Chain of human Peroxisome Proliferator-activated Receptor delta (PPARd), PPARD (gene 5467) (Q03181 whole entry, looked up, the tested form may be a part): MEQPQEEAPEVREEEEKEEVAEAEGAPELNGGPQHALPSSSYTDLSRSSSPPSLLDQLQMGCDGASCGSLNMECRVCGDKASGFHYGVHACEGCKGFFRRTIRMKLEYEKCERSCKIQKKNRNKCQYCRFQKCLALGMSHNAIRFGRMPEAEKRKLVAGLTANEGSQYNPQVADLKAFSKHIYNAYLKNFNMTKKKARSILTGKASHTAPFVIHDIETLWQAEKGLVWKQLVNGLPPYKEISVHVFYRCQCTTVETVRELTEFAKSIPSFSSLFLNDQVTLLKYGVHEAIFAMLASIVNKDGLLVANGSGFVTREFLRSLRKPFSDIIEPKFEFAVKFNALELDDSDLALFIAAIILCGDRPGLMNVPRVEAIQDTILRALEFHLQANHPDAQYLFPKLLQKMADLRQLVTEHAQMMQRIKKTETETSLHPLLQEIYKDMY
Chain of Myc proto-oncogene protein (Homo sapiens) (P01106 whole entry, looked up, the tested form may be a part): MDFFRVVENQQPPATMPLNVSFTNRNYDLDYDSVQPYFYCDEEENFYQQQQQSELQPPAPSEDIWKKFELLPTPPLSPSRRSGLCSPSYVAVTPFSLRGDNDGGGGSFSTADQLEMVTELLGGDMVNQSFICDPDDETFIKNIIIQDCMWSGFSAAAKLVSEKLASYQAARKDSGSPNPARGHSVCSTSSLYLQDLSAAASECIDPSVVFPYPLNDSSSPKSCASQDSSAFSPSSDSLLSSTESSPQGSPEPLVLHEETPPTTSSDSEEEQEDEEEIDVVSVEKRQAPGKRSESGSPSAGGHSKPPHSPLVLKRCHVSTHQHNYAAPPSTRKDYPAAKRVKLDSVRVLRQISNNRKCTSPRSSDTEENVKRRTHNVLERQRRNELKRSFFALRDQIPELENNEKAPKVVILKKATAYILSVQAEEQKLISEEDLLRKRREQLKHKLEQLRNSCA
Chain of human Retinoic Acid Receptor gamma (RARg), RARG (gene 5916) (P13631 whole entry, looked up, the tested form may be a part): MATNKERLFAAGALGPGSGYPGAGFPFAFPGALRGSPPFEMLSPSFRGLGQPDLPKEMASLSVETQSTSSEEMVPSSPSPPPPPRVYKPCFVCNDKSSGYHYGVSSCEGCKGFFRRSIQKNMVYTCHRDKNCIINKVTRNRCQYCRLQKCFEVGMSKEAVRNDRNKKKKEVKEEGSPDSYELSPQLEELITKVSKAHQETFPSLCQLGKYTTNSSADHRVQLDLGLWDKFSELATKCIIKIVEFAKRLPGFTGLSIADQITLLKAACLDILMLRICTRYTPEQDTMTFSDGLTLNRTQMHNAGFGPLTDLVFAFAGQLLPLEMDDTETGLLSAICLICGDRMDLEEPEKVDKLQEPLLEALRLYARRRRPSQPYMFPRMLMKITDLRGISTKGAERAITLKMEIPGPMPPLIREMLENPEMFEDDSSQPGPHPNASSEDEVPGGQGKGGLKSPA
Chain of Nuclear receptor subfamily 1 group I member 2 (Homo sapiens) (O75469 whole entry, looked up, the tested form may be a part): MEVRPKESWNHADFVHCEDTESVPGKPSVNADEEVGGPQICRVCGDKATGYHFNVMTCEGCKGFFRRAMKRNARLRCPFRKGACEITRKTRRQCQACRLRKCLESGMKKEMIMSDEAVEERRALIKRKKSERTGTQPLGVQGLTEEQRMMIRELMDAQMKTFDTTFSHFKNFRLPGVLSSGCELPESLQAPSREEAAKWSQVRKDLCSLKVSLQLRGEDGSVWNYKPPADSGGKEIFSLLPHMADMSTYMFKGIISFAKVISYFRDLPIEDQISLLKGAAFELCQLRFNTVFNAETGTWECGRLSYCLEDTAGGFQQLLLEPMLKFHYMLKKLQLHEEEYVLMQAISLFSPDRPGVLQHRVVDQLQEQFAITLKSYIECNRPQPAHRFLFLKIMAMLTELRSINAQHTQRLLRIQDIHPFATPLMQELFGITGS
Chain of Retinoic acid receptor alpha (Homo sapiens) (P10276 whole entry, looked up, the tested form may be a part): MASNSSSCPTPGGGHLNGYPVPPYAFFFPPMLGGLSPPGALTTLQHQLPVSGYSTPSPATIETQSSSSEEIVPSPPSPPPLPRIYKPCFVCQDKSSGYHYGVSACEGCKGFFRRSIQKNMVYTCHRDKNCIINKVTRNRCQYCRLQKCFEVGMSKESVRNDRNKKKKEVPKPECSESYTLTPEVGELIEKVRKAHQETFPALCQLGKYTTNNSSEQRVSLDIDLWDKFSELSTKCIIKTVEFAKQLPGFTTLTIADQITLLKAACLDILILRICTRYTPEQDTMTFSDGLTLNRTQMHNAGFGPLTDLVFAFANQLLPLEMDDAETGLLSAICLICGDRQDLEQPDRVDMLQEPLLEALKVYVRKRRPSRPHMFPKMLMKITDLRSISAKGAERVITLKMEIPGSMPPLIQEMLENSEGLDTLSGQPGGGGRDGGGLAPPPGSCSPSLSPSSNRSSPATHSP

Take `ClC1=C(Cl)[C@]2(Cl)[C@@H]3[C@@H](Cl)[C@H]4O[C@H]4[C@@H]3C1(Cl)C2(Cl)Cl`: the half-maximal activity concentration (AC50) (usually the concentration giving half of the maximal activity seen) in [1] was 65.1 µM (active); in experiment [4], 28.4 µM (active); in experiment [5], 60 µM (active); in experiment [6] it was 100 µM (active); in [14], 11.2 µM (active); in experiment [15] it was 4.39 µM (active). Further, the molecule was called inactive in experiment [2], in experiment [3], in experiment [7], in [8], in [9] and in experiment [10]. Moreover, the outcome in [11], in experiment [12], in experiment [13] and in experiment [16] was inactive.
Regarding `CC1=C2C[C@H]3[C@@H](CC=C4C[C@@H](O)CC[C@@]43C)[C@@H]2CC[C@]12O[C@@H]1C[C@H](C)CN[C@H]1[C@H]2C`, the result in experiment [1], in experiment [2], in [4], in [5], in experiment [6] and in experiment [7] was inactive. Besides, the result in [8], in [9], in experiment [10], in experiment [11], in experiment [12] and in experiment [13] was inactive. Besides, the outcome in [14] and in [16] was inactive.
Take `Cc1cccc([N+](=O)[O-])c1`: the molecule was called inactive in experiment [1], in [2], in [3], in experiment [4], in [5] and in [6]. Besides, the outcome in experiment [7], in [8], in [9], in [10], in [12] and in experiment [17] was inactive. Besides, the outcome in experiment [14] and in [16] was inactive.
In the case of `C[C@]12CCC(=O)C=C1CC[C@@H]1[C@@H]2CC[C@]2(C)C(=O)CC[C@@H]12`, the molecule was classed as inactive in experiment [1], in [2], in experiment [4], in experiment [5], in [6] and in [7]. Further, the result in experiment [8], in [9], in [10], in experiment [11], in experiment [12] and in experiment [17] was inactive. In addition, the result in experiment [13], in experiment [14], in experiment [18], in [15] and in experiment [16] was inactive. The half-maximal activity concentration (AC50) in [15] was 7.27 µM (active) and 26.8 µM (active).
For `CO/C=C(/C(=O)OC)c1ccccc1COc1cccc(C(F)(F)F)n1`, the molecule was called inactive in experiment [1], in experiment [2], in [3], in experiment [6], in experiment [12] and in experiment [16]. For the same molecule, the half-maximal activity concentration (AC50) was 5.41 µM (active) in [4]; 11.5 µM (active) in experiment [5]; 10.4 µM (active) in experiment [7]; 36.9 µM (active) in [8]; 20 µM (active) in experiment [9]; 16.5 µM (active) in experiment [10]. Besides, the AC50 was 1.82 µM (active) in [14], 5.74 µM (active) in experiment [18] and 0.264 µM (active) in experiment [15].
Take `C[C@]12CCC(=O)C=C1CC[C@@H]1[C@@H]2CC[C@@]2(C)[C@H]1CC[C@]2(C)O`: the call in [1], in experiment [2], in [5], in [6], in [7] and in experiment [8] was inactive. The result in experiment [9], in [10], in experiment [11], in [12], in [18] and in [15] was inactive. The result in [16] and in experiment [19] was inactive. Further, the AC50 in [4] is 60.3 µM (active) and 53.6 µM (active) and 91.5 µM (active); in [6], 58.8 µM (active); in experiment [14], 28.8 µM (active).
